# Reference: PubChem BioAssay (NCI)
# Where “and” joins values, the source holds several entries; their conditions need not be identical. Equal entries are not always repeated. The panel holds about 83,000 compounds, 20% with a hit somewhere; the sample as a whole holds those more often.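 Cell lines were cultured in 96-well plates, exposed to a single compound concentration, and assessed for percent growth 48 hours later.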 Calls of active or inactive are those of the source. Rule for the calls: active = growth percent below 10; inactive = the rest.
# Columns and labels:
# Experiment in all cases: NCI-60 one-dose screen, 48 h (100 = growth as untreated, 0 = no growth, -100 = all killed)
# Settings in all cases: 10 µM unless noted
# SK-MEL-2 melanoma = tested on: SK-MEL-2 melanoma
# EKVX NSCLC = tested on: EKVX NSCLC
# SN12C renal = tested on: SN12C renal
# UO-31 renal = tested on: UO-31 renal
# TK-10 renal = tested on: TK-10 renal
# ACHN renal = tested on: ACHN renal
# CAKI-1 renal = tested on: CAKI-1 renal
# CCRF-CEM leukemia = tested on: CCRF-CEM leukemia
# MOLT-4 leukemia = tested on: MOLT-4 leukemia
# SR leukemia = tested on: SR leukemia
# RPMI-8226 leukemia = tested on: RPMI-8226 leukemia
# OVCAR-8 ovarian = tested on: OVCAR-8 ovarian
# OVCAR-5 ovarian = tested on: OVCAR-5 ovarian
# OVCAR-4 ovarian = tested on: OVCAR-4 ovarian
# OVCAR-3 ovarian = tested on: OVCAR-3 ovarian
# HS 578T breast = tested on: HS 578T breast
# NCI/ADR-RES ovarian = tested on: NCI/ADR-RES ovarian
# SK-OV-3 ovarian = tested on: SK-OV-3 ovarian
# IGROV1 ovarian = tested on: IGROV1 ovarian
# A498 renal = tested on: A498 renal
SMILES,growth (SK-MEL-2 melanoma),growth (EKVX NSCLC),growth (SN12C renal),growth (UO-31 renal),growth (TK-10 renal),growth (ACHN renal),growth (CAKI-1 renal),growth (CCRF-CEM leukemia),growth (MOLT-4 leukemia),growth (SR leukemia),growth (RPMI-8226 leukemia),growth (OVCAR-8 ovarian),growth (OVCAR-5 ovarian),growth (OVCAR-4 ovarian),growth (OVCAR-3 ovarian),growth (HS 578T breast),growth (NCI/ADR-RES ovarian),growth (SK-OV-3 ovarian),growth (IGROV1 ovarian),growth (A498 renal)
COc1c(/C(C)=N/N=c2sc(C(C)=O)nn2-c2ccc(Cl)cc2)c(Oc2ccccc2)c(OC)c2occc12,111% (inactive) and 114% (inactive),93.1% (inactive) and 99.8% (inactive),104% (inactive) and 98.8% (inactive),75.8% (inactive) and 72.3% (inactive),124% (inactive) and 118% (inactive),109% (inactive) and 101% (inactive),82% (inactive) and 64.5% (inactive),106% (inactive),103% (inactive) and 89.3% (inactive),107% (inactive) and 104% (inactive),107% (inactive) and 96.3% (inactive),102% (inactive),104% (inactive) and 97.7% (inactive),102% (inactive) and 97.9% (inactive),102% (inactive),103% (inactive),96.5% (inactive) and 99.7% (inactive),,,
c1ccc2cc(C[n+]3ccn(Cc4ccc5ccccc5n4)c3)ccc2c1,-35.6% (active) and -4.1% (active),15.9% (inactive) and 69% (inactive),2.29% (active) and 11.9% (inactive),98% (inactive) and 86.4% (inactive),-27% (active) and 80.5% (inactive),86.3% (inactive) and 102% (inactive),96.2% (inactive),10.8% (inactive) and 40.5% (inactive),0.992% (active) and 34% (inactive),-3.69% (active) and 31.5% (inactive),3.76% (active) and 13.1% (inactive),1.74% (active) and 23.8% (inactive),13.4% (inactive) and 50.9% (inactive),11.5% (inactive) and 33.7% (inactive),-1.69% (active) and 21.7% (inactive),27.8% (inactive) and 33% (inactive),103% (inactive) and 102% (inactive),-11.7% (active) and 34.2% (inactive),11.6% (inactive) and 25.1% (inactive),
Cc1cccc(/C=C\C(=O)c2ccc(Cl)cc2)c1,94.9% (inactive) and 100% (inactive),91.1% (inactive) and 94.3% (inactive),94.9% (inactive) and 97% (inactive),68.3% (inactive) and 86.1% (inactive),75.5% (inactive) and 85.3% (inactive),102% (inactive) and 105% (inactive),90.1% (inactive) and 85.1% (inactive),,90.2% (inactive) and 55% (inactive),36% (inactive) and 3.37% (active),26.1% (inactive),101% (inactive) and 100% (inactive),93.5% (inactive) and 98.5% (inactive),89.1% (inactive) and 103% (inactive),96.6% (inactive) and 101% (inactive),112% (inactive) and 102% (inactive),101% (inactive) and 99.2% (inactive),108% (inactive) and 104% (inactive),101% (inactive) and 92.7% (inactive),78.9% (inactive) and 54.4% (inactive)
CCC(O)c1ccccc1 (stereo unspecified),104% (inactive),94.1% (inactive) and 110% (inactive),98.1% (inactive) and 96.2% (inactive),98.8% (inactive) and 91.3% (inactive),113% (inactive) and 111% (inactive),107% (inactive) and 111% (inactive),-23.1% (active) and 97% (inactive),,98.1% (inactive) and 78.8% (inactive),100% (inactive) and 94.1% (inactive),192% (inactive),101% (inactive) and 96.1% (inactive),106% (inactive) and 108% (inactive),103% (inactive) and 107% (inactive),112% (inactive) and 109% (inactive),,112% (inactive) and 118% (inactive),121% (inactive) and 105% (inactive),109% (inactive) and 108% (inactive),88.5% (inactive) and 92.8% (inactive)
OCc1ccccn1,106% (inactive),110% (inactive),97.4% (inactive),97.9% (inactive),100% (inactive),107% (inactive),101% (inactive),,99.1% (inactive),96.9% (inactive),,108% (inactive),105% (inactive),113% (inactive),112% (inactive),106% (inactive),109% (inactive),117% (inactive),116% (inactive),81.8% (inactive)
